Key:
[1] = molecular target: T1, Aspartate--tRNA(Asp/Asn) ligase (Mycobacterium tuberculosis (strain ATCC 25618 / H37Rv)) (UniProt P9WFW3); assay: Assay for Asp RNA synthetase-1 from Mycobacterium tuberculosis; type: functional; set-up: scale not given: direction of the effect not stated beside the values; conditions: 30 µM; further: in the data most compounds retested in dose-response had high values
T1 sequence (whole entry): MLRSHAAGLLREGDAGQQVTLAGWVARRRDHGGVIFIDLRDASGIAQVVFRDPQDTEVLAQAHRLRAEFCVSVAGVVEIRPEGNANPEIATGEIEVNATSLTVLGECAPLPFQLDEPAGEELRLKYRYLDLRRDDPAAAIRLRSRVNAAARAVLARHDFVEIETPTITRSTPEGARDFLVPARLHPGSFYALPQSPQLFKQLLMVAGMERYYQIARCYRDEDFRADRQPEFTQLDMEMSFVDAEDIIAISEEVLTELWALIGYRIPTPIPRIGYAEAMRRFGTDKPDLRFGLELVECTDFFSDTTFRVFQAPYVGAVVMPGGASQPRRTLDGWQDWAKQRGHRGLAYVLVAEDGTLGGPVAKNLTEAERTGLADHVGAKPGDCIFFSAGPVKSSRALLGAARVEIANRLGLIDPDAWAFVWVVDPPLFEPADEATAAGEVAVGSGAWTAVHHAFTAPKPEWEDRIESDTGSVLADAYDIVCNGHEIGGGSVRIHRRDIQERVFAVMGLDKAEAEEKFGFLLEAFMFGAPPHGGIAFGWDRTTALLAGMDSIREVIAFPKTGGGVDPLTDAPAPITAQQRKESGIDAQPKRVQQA

[2] = molecular target: Shiga toxin 2 (Escherichia coli O157:H7) (UniProt P09385+P09386); assay: E. coli 0.157:H7 Shiga Toxin SOP - stx2 screening assay; type: functional; set-up: scale not given: direction of the effect not stated beside the values; conditions: 30 µM

| SMILES | Percent Effect [1] | Percent Effect [2] |
| --- | --- | --- |
| NS(=O)(=O)CCNC(=O)c1nnn(-c2ccccc2)c1C1CC1 | 2.35% | -12.7% |
| CCN1CCN(Cc2coc(-c3cccc(F)c3)n2)CC1 | -7.31% | -35.5% |
| Cc1cc(C(=O)N2CCC(c3nccn3CCCN(C)C)CC2)no1 | 7.7% | -11.8% |
| CCn1ccc(C(=O)NCCCN2CCOCC2)n1 | 8.41% | -55.1% |
| CC(C)c1nc2c(n1C)CCN(CC(=O)Nc1ccc(Cl)cn1)C2 | 3.34% | -0.161% |
| Cc1cc(C)n(CC2CCCN2CC(=O)N(C)C)n1 (stereo not drawn) | -2.12% | 10.1% |
| CN1CCN(C(=O)c2ccc(=O)n(C)c2)c2ccccc21 | -7.61% | -16.6% |
| O=C(C1SCCc2sccc21)N1CCN(CCO)CC1 (stereo not drawn) | -0.774% | 24.8% |
| CN1CCCN(C[C@@H]2CN(C(=O)CCC3CCCC3)C[C@@H]2CO)CC1 | 6.99% | -19.6% |
| Cc1ccccc1-c1cncc(C2CCN(C(=O)CN(C)C)CC2)n1 | 6.8% | -18.5% |
| CC(C)n1ncc2c1NC(=O)CC21C(=O)Nc2c(Cl)cc(Cl)cc21 (stereo not drawn) | 0.842% | 1.79% |
| COc1cccc(N2CCN(CC(O)c3cc(C)ccc3C)CC2)c1 (stereo not drawn) | 9.16% | -19.7% |
| Cc1cc(C(C)C(=O)N2CCCN(Cc3cscn3)CC2)c(C)o1 (stereo not drawn) | -4.75% | 19.4% |
| CC(=O)N1CCC(c2cncc(Oc3ccccc3)n2)CC1 | 0.485% | 3.32% |
| O=C(c1cc[nH]n1)N1CCCC(c2cccc(-n3ccnc3)n2)C1 (stereo not drawn) | -2.72% | 9.34% |
| O=C(c1cccc2c1OCO2)N1CCCC1c1noc(C2CC2)n1 (stereo not drawn) | -11.7% | -15.1% |
| CN(C)S(=O)(=O)N1CCC(Oc2ccc(C#N)cn2)CC1 | 5.76% | -4.88% |
| CCC(=O)N1CCC(c2nc3ccc(NC(C)C)cn3n2)CC1 | -3.11% | -40.8% |
| CC(=O)N1CCC2(CC1)COCCN2CCN(C)C | 0.524% | 1.75% |
